Only some compounds are listed: those with a hit (about 7.3% of all), similar ones and a draw of the others.
NPC1 prom act: activators of NPC1 promoter; actives 2.4% (n = 320,000); Potency, µM (top dose mostly 9.22 µM), without a hit: at the top dose activation, actives largely listed as activators; AID 485313; Huh7 NPC1 promoter luciferase reporter, 24 h; also: % of control where 0% means no effect; nearly all actives have a fitted effect of over 60% in size
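Readout is luciferase luminescence, reflecting NPC1 promoter activation in stably transfected Huh7 cells after 24 h compound exposure at 37 °C in reduced-serum medium with 10% FBS.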
SMN2 splice enh: SMN2 splice variant enhancement; Potency, µM (doses to about 46.1 µM), for inactives: at the top dose activity change, positive = activation, most hits filed as activators; actives 2.8% (n = 210,000); HEK293 SMN2-luciferase splicing reporter, luminescence, 30-36 h; also: % of control where 0% means no effect; nearly all actives have a fitted effect of over 55% in size
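qHTS luciferase splicing reporter: luminescence rises when SMN2 exon 7 is included in transfected HEK293 cells. Compound exposure lasted 30-36 h at 37C, with 4.5 mM final sodium butyrate as control, followed by a ONE-Glo read.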
ELG1 genotox: inducers of genotoxicity in HEK293T ELG1-luciferase cells | HEK293T ELG1-luciferase reporter, luminescence, 16 h | Potency, µM (series often up to 46 µM), without a hit: top-dose activity change, positive = activation, actives largely listed as activators | actives 1.3% (n = 330,000) | AID 504466; also: % of control where 0% means no effect; nearly all actives have a fitted effect of over 60% in size
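Step 1: seed 2,000 HEK293T ELG1-luciferase cells per well. Step 2: add compound or DMSO, incubate 16 hr at 37 °C. Step 3: ONE-Glo, 30 min at room temperature, read luminescence.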
Rab9 promoter act: activators of Rab9 promoter; actives 2.8% (n = 320,000); AID 485297; Huh7 Rab9 promoter-luciferase reporter, luminescence, 24 h; Potency, µM (series often up to 9.22 µM), for the others: at the top dose activation, negative = inhibition, most hits filed as activators; also: % of control where 0% means no effect; nearly all actives have a fitted effect of over 60% in size
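Huh7 cells stably carrying a Rab9 promoter-luciferase reporter, 1500 cells per well in OP-MEM I with 10% FBS, treated with compound 24 hours at 37C. Luciferase activity read by luminescence after 10 minutes with Amplite reagent.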
p53 reactivator: re-activators of mutant p53 | H1299 p53-A138V BP100-luciferase reporter, luminescence, 24 h | Potency, µM (highest dose often 92.2 µM), for the others: at the top dose activity change, positive = activation, actives largely listed as activators | actives 0.063% (n = 320,000); also: % of control where 0% means no effect; nearly all actives have a fitted effect of over 45% in size
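H1299 (p53-null), stable ts p53-A138V + BP100-Luc; 1000 cells/well, Opti-MEM/10% FBS; cpd 4 pt, 1:5; 24 h, 37 deg C, 5% CO2; detection reagent 10 min RT; luminescence.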
FLuc counter: counter-screen for miR-21 project: firefly luciferase inhibitors or activators | P08659 | purified FLuc, Km substrates, luminescence inhibition | Potency, µM (series often up to 57.5 µM), without a hit: at the top dose activity change, negative = inhibition, most hits filed as inhibitors | actives 6.9% (n = 360,000) | AID 588342;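 also: plate controls were vehicle for no effect and reference inhibitor for full effect; nearly all actives have a fitted effect of over 55% in size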
Target sequence (P08659 whole entry, looked up): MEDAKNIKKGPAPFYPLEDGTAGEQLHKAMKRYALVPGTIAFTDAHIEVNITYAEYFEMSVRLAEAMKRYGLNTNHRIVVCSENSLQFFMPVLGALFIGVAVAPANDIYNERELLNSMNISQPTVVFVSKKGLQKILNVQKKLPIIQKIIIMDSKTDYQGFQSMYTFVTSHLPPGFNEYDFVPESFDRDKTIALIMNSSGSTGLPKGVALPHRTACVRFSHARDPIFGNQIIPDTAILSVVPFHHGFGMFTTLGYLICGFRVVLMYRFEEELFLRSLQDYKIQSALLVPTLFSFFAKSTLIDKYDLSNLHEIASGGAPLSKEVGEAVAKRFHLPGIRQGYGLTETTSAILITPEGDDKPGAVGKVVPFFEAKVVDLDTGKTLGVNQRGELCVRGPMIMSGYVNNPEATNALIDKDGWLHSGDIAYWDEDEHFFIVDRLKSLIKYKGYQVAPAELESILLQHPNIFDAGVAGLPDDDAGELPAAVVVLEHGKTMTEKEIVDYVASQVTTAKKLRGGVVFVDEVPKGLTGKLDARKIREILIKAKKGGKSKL
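Purified P. pyralis luciferase, 10 nM final, with Km-level 10 uM D-luciferin and 10 uM ATP in 50 mM Tris acetate pH 7.5, 10 mM Mg acetate, 0.01% Tween-20, 0.05% BSA; 6-point qHTS titration about 60 µM downward; luminescence read.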
Starred values were filed as active, the others as inactive; ? = inconclusive; . = no result shown. Calls follow the shape of the dose curve; as a rule, active = well fitted curve in the direction sought with a large enough effect; inconclusive = small, poorly fitted or top-dose-only effect, or another doubt; inactive = no such curve, though single readings can be large; an effect the other way counts as inactive or inconclusive. Potency is read from the fitted curve at half-maximal effect.

SMILES	NPC1 prom act	SMN2 splice enh	ELG1 genotox	Rab9 promoter act	p53 reactivator	FLuc counter
COc1ccc(NC(=O)C(NS(=O)(=O)c2ccc3c(c2)CCCC(=O)N3)C(C)C)c(OC)c1 (configuration not stated)	.	.	.	.	.	-5%
CCN(CC)CCN(C(=O)c1ccc2c(c1)OCCO2)c1nc2cc3c(cc2s1)OCO3	-4%	.	-9%	3%	25%	-1%
O=C(Cn1c(=O)nc(-c2ccccc2F)c2cc(Cl)ccc21)Nc1ccccc1C(F)(F)F	.	.	.	.	.	0%
COC(=O)c1c(C)[nH]c(C(=O)/C=C/c2ccccc2F)c1C	1.3µM*	.	4.6µM*	1µM*	?	0.3µM*
FC(F)Oc1ccc(/C=N/c2c(-c3ccc(OC(F)F)cc3)nc3n2CCS3)cc1	-2%	?	2%	14%	12%	9.5µM*
COC(=O)c1c(C)[nH]c(C(=O)/C=C/c2ccccc2Cl)c1C	2µM*	.	18%	?	17%	?
CNc1ncnc2sc(-c3ccccc3)cc12	2%	.	12%	4%	6%	?
O=c1c2ccccc2cnn1Cc1nnc(-c2cccs2)o1	-1%	.	5%	-6%	8%	1%
Cc1ccc(/C=C/C(=O)NCc2cccs2)o1	8%	13%	6%	16%	8%	?
Cc1cc(C)c(S(=O)(=O)Nc2ccc3oc4c(c3c2)CCCC4)cc1C	.	-20%	.	.	.	?
S=C(c1ccc(-c2ccccc2Cl)o1)N1CCOCC1	?	32µM*	13µM*	?	?	11µM*
Cc1cc(NC(=O)COC(=O)C2CC2)ccc1Br	-5%	.	2%	-3%	3%	8.5µM*
CC(C)C(=O)Nc1cccc(C(=O)Nc2nnc(C(C)(C)C)s2)c1	1%	-6%	2%	11%	23%	13µM*
Nc1c(C(=O)c2ccccc2)oc2ccc([N+](=O)[O-])cc12	3.5µM*	.	15%	3.5µM*	8%	?
CCOc1ccc(NC(=O)c2cnccn2)cc1	2µM*	2.5µM*	?	1.3µM*	?	5.4µM*
Cc1cccc(-n2c3nc(=O)[nH]c(=O)c-3cc3c(Cl)cccc32)c1C	.	5%	.	.	.	-6%
O=c1/c(=C\c2ccc3c(c2)OCO3)sc2n1CCCN=2	0.89µM*	?	3.3µM*	3.5µM*	26%	4.3µM*
O=C(N/N=C/c1ccc(Cl)cc1Cl)c1ccc2nc[nH]c2c1	8%	.	18%	24%	11%	9.5µM*
COc1ccc(OC)c(CCNC(=O)c2cc3c(=O)n(C)c4ccccc4c3n2C)c1	.	0%	.	.	.	3%
CCc1cc2c(=O)oc(-c3ccccc3F)nc2s1	-3%	.	0%	-2%	.	3.4µM*
COc1cccc(CNC(=O)C2=C(C)C(=O)OC23CCCCCC3)c1	.	.	.	.	.	-4%
CC(=O)c1c(C)[nH]c(C(=O)Nc2ccccn2)c1C	1.3µM*	.	10µM*	3.2µM*	28%	9.5µM*
O=S(=O)(Nc1nc2ccccc2nc1N1CCc2ccccc2C1)c1ccc(Cl)cc1	-1%	-44%	-12%	-7%	10%	-15%
CC1CCN(C(=O)COC(=O)c2n[nH]c3ccccc23)CC1	3.5µM*	?	?	3.2µM*	?	?
CC(C)(C)C(=O)Nc1ccc(-c2cc3cc(Cl)ccc3o2)cc1	?	.	?	0.32µM*	7%	0.19µM*
Cc1cccc(-n2nnc(C(=O)N3CCc4ccccc4C3)c2N)c1	23%	-13%	2%	25%	7%	15µM*
c1ccc2c(Oc3ccc4c(c3)OCO4)nncc2c1	1.3µM*	10µM*	?	0.63µM*	13%	6µM*
CCOC(=O)c1cc(-c2ccc(N)cc2)sc1N	2.8µM*	11µM*	7.3µM*	2.2µM*	9%	15µM*
O=C(OCC1CC(c2ccccn2)=NO1)c1ccc(Br)cc1 (configuration not stated)	12%	-5%	13%	9%	6%	17µM*
COc1cc(C)ccc1OCCCOc1ccccc1Br	?	3%	?	1.4µM*	?	19µM*
